Laboratory results from PubChem BioAssay AID1159580 (chemical genetic matrix, 2015).
About 2,000 (36%) of roughly 5,500 compounds were called active. Inconclusive results (about 18%) are left out. Cut-off read from the data, not from the text of the source: active = normalized growth mostly below about 0.91 (no sharp cut-off); inconclusive = no clear call, values can overlap the other calls; inactive = mostly above about 0.92. The list shows a part of the results.

Assay: chemical genetic growth profiling, strain panel (AID 1159580);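 note: tested at 20 µM; growth read once vehicle control cultures reached saturation at 30 °C; 1 = growth at the plate median or of vehicle wells; lower values mean less growth of the strain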
Settings: S. cerevisiae deletion strains, growth OD

Measured: normalized growth

FC(F)(F)c1ccnc(-n2ccc(-c3cccs3)n2)n1
active: locus YHR030C, strain SLT2, hits give low values 0.457 | locus YLR039C, strain RIC1, hits give low values 0.733 | locus YLR085C, strain ARP6, hits give low values 0.528 | locus YLR262C, strain YPT6, hits give low values 0.795 | locus YNL298W, strain CLA4 (second series), hits give low values 0.815 | locus YOL006C, strain TOP1, hits give low values 0.64 | locus YPR135W, strain CTF4, hits give low values 0.535
inactive: locus YAL013W, strain DEP1, hits give low values 0.94 | locus YBR229C, strain ROT2, hits give low values 0.964 | locus YCL061C, strain MRC1, hits give low values 0.926 | locus YDL101C, strain DUN1, hits give low values 0.916 | locus YDR150W, strain NUM1, hits give low values 0.987 | locus YEL061C, strain CIN8, hits give low values 0.946 | locus YGR078C, strain PAC10, hits give low values 0.973 | locus YGR229C, strain SMI1, hits give low values 0.972 | locus YHR087W, strain rtc3, hits give low values 1.01 | locus YJR043C, strain POL32, hits give low values 0.963 | locus YJR075W, strain HOC1, hits give low values 0.964 | locus YKL190W, strain CNB1, hits give low values 0.952 | locus YLR058C, strain SHM2 (second series), hits give low values 0.982 | locus YML094W, strain GIM5, hits give low values 0.887 | locus YMR219W, strain ESC1, hits give low values 0.995 | locus YMR263W, strain SAP30, hits give low values 0.955 | locus YNL128W, strain TEP1, hits give low values 0.953 | locus YNL153C, strain GIM3, hits give low values 0.955 | locus YNL322C, strain KRE1, hits give low values 0.994 | locus YNR030W, strain Alg12, hits give low values 0.891 | locus YPL055C, strain LGE1, hits give low values 0.881 | locus YPL241C, strain CIN2, hits give low values 0.9
